In PubChem BioAssay:

Assay: E. coli growth modulation, two-sided OD650, primary screen, E. coli filamentation project, strain DRC41, 24 h (AID 1093);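 note: MC1000 strain lacking acrAB efflux and sulA so SOS filamentation is blocked; test concentration not given here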
Conditions: OD650, 24 h, higher = more signal, called active from +8 up or from −8 down

z-score, inactive:
COc1cc(C(O)C2C=CC3C(=O)N(C)C(=O)C3N2NC(=O)OC(C)(C)C)cc(OC)c1OC (centres undefined) -1.34
COCC(=C=CC[C@@H](O)c1ccccc1OCCO)C[C@@H](O)c1ccccn1 -0.224
C[N+](C)(C)CCCC[C@@H]1NC(=O)[C@@H]2C[C@H](C(=O)O)[C@H](c3cccc(OCCO)c3)N2C1=O 0.817
C=CCC(OC(C)=O)[C@@H]1[C@@H](N(Cc2ccc(-c3cccc(C(F)(F)F)c3)o2)C(=O)c2cccc3ccccc23)c2cc(OCCCO)ccc2N1C(=O)c1ccc(-c2ccccc2)cc1 (some centres undefined) -0.993
COCCCNC(=O)[C@@]1(C)c2ccccc2C(=O)N(c2ccc(C)cn2)[C@H]1c1ccc(CO)cc1 0.288
COCCCNC(=O)[C@@]1(Cc2ccccc2CN=[N+]=[N-])N=C(c2ccc(OCCCO)cc2)O[C@H]1c1ccccc1N=[N+]=[N-] 2.53
CC1(C)[C@@H]2CC(C(O)C3C=CC4C(=O)N(c5ccccc5)C(=O)C4N3Nc3ccccc3F)=C[C@@H]1C2 (some centres undefined) -0.117
CCOC(=O)C[C@H]1[C@H](OC(=O)Cc2ccc3c(c2)OCO3)[C@@H](NC(=O)c2ccccc2)c2cc(OCCCO)ccc2N1C(=O)c1ccc2ccccc2n1 1.45
C=CC[C@]1(C(=O)NCC(O)CO)N=C(c2ccc(OCCCO)cc2)O[C@H]1c1ccccc1N=[N+]=[N-] (some centres undefined) 0.346
C=C(COC)C(=O)CC[C@H](OC(=O)c1ccccc1-c1ccccc1C(=O)O)c1ccc(OCCO)cc1 0.802
COC(=O)[C@@]1(Cc2ccc(OC)cc2)[C@H]2c3cc(C(=O)N(C)C)n(Cc4cc(F)c(F)c(F)c4)c3C[C@H]2CN1C(=O)c1ccccc1 -0.909
C=CCC(OC(C)=O)[C@@H]1[C@@H](N(Cc2ccc(-c3ccccc3)cc2)C(=O)Cc2ccc(OC)cc2)c2cc(OCCCO)ccc2N1C(=O)c1ccc(-c2ccccc2)cc1 (some centres undefined) 1.23
COc1ccc(CCNC(=O)[C@@H]2c3ccccc3C(=O)N(Cc3ccccc3)[C@H]2c2ccc(CO)cc2)cc1 1.95
COC(=O)C(CC#Cc1ccc2c(c1)[C@]1(C(=O)N2)[C@H](c2ccccc2OCCO)N2[C@H](c3ccccc3)[C@H](c3ccccc3)OC(=O)[C@H]2[C@@H]1C(=O)Nc1nc2ccccc2s1)C(=O)OC -0.724
COc1cc2c(cc1OC)CN(C(=O)[C@@H]1[C@H]3C(=O)O[C@H](c4ccccc4)[C@H](c4ccccc4)N3[C@H](c3ccc(OCCO)cc3)[C@@]13C(=O)Nc1ccc(C#CCCO)cc13)CC2 2
C[N+](C)(C)CCCCCCNC(=O)[C@H]1C[C@H]2C(=O)N3CCC[C@H]3C(=O)N2[C@H]1c1cccc(OCCO)c1 -0.64
C=C(C(=O)CC[C@H](OC(=O)c1cccnc1)c1ccc(OCCO)cc1)C(C)C -0.388
C=C(COC)C(=O)CC[C@H](OC(=O)c1ccccc1-c1ccccc1C(=O)O)c1ccc(CO)o1 0.229
COC(=O)[C@@]1(Cc2ccccc2)[C@H]2c3cc(C(=O)N4CCCC4)n(Cc4ccc(OC(F)(F)F)cc4)c3C[C@H]2CN1C(=O)c1ccccc1 -1.43
CO[C@H]1O[C@H](CO)[C@@H](OC(=O)c2ccc(Br)cc2)[C@@H]2OC(=O)[C@H](Cc3cccc(Br)c3)C/C=C/C[C@@H](Cc3cccc(Br)c3)C(=O)O[C@@H]12 -0.972
Cc1ccc(N2C(=O)c3ccccc3[C@](C)(C(=O)NC(C)C)[C@@H]2c2ccc(CO)cc2)nc1 1.19
NC(=O)[C@@H]1[C@H]2C(=O)O[C@H](c3ccccc3)[C@H](c3ccccc3)N2[C@H](c2ccccc2OCCO)[C@@]12C(=O)Nc1ccc(C#CCCO)cc12 0.973
O=C1O[C@H](c2ccccc2)[C@H](c2ccccc2)N2[C@H]1[C@@H](C(=O)N1CCN(c3ncccn3)CC1)[C@]1(C(=O)Nc3ccc(C#CCCO)cc31)[C@H]2c1ccc(OCCO)cc1 0.132
CCCC=C(CCC)[C@@H](NS(=O)(=O)c1cccc2cccnc12)c1ccc(C(=O)OC)cc1 -0.376
